Drawing on PubChem BioAssay (Tox21), this text covers Potency for 6 compounds.

Assay [1] in a line: Nuclear factor erythroid 2-related factor 2/antioxidant responsive element (Nrf2/ARE) small molecule agonists: luciferase reporter gene qHTS assay in human keratinocytes (AID 1919969). Also: nearly all actives have a fitted effect of over 35% in size. Also: potency is read from the fitted curve at half-maximal effect. For orientation: In a reporter assay the amount or activity of a reporter protein is the signal.
For assay [2], the target named is Gonadotropin-releasing hormone receptor (Homo sapiens) (UniProt P30968). Description: Human gonadotropin-releasing hormone receptor (GnRHR) small molecule agonists, calcium flux assay in GnRHR-HEK293 cells (AID 1920063). Also: nearly all actives have a fitted effect of over 35% in size. Put shortly: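 We seeded human GnRHR-expressing HEK293 cells for 18 hours, loaded them with calcium dye for an hour at 37 C, added test compounds, and recorded fluorescence intensity kinetically for three minutes.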
Background: A change in cytosolic calcium serves as a functional read-out for many receptors and channels.

Assay [3] has as its target KiSS-1 receptor (Homo sapiens) (UniProt Q969F8). Description: Human kisspeptin (KISS1R) small molecule agonists, calcium flux assay in KISS1R-HEK293 cells (AID 1920064; active = well fitted activation curve with a large enough effect in the repeat runs). Put shortly: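 Kinetic calcium assay, 1 s sampling over 3 min at Ex/Em 480/540, in HEK293 cells engineered with human KISS1R; compounds delivered in DMSO after 1 h dye loading.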
A short description of assay [4]: G protein-coupled receptor (GPCR) small molecule agonists, calcium flux assay: HEK293 wild type cell line counter screen (AID 1920065). Put shortly:
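Calcium-sensitive dye, loaded 1 h at 37 C into cells cultured 18 h, reports compound-evoked calcium release as fluorescence (Ex/Em 480/540), measured over 3 min. Agonist mode; 15-point titrations, triplicate.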

Assay [5] can be described thus: p53 small molecule agonists, cell-based qHTS assay with human liver microsomes (AID 1963577).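 Also: p53 response element beta-lactamase reporter cells with liver microsomes plus NADPH.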 The method in brief: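 With metabolic activation: human liver microsomes (0.5 mg/mL final) plus NADPH (0.5 mg/mL final) added alongside compounds to p53RE-bla cells; 16 h 37 C exposure; beta-lactamase read by LiveBLAzer fluorescence.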
In general terms: In qHTS, concentration-response curves come from the screen itself.

The nature of assay [6]: p53 small molecule agonists, cell-based qHTS assay with rat liver microsomes (AID 1963578). The method in brief:
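Metabolic activation by rat liver microsomes and NADPH, each 0.5 mg/mL final, added right after compounds to p53RE-bla reporter cells (4,000/well, plated 5 h earlier). 16 h at 37 C, then LiveBLAzer substrate for 2 h at room temperature in the dark; fluorescence read-out.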

The nature of assay [7]: p53 small molecule agonists, cell-based qHTS assay with human liver microsomes: qHTS cell viability counter screen (AID 1963579). Also: nearly all actives have a fitted effect of over 45% in size. The method in brief: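 Metabolic activation used human liver microsomes and NADPH, both 0.5 mg/mL final, over 16 hours at 37 C on p53RE-bla cells (4,000/well). Cytotoxicity measured by CellTiter-Glo luminescence, 30 min at room temperature.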
Assay [8] can be described thus: p53 small molecule agonists, cell-based qHTS assay with rat liver microsomes: qHTS cell viability counter screen (AID 1963580). Also: nearly all actives have a fitted effect of over 45% in size. Put shortly:
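p53RE-bla HCT-116 cells were exposed 16 h at 37 C to compounds with rat liver microsomes (0.5 mg/mL) and NADPH (0.5 mg/mL). Viability was measured in the same wells as ATP content by CellTiter-Glo luminescence.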

Assay [9] can be described thus: p53 small molecule agonists, cell-based qHTS assay: qHTS cell viability counter screen (AID 1963581). Also: nearly all actives have a fitted effect of over 45% in size. The method in brief: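 Following 5 h attachment, HCT-116 p53RE-bla cells took up compound for 16 h at 37 C; the reporter was read with B/G FRET substrate (2 h RT), and viability then via CellTiter-Glo ATP luminescence.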
Assay [10] can be described thus: p53 small molecule agonists, cell-based qHTS assay (AID 1963582; active = well fitted activation curve with a large enough effect in the signal ratio in the repeat runs, not every such curve was filed as active; the % refers to the signal ratio). Put shortly: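 In this cell-based concentration-response screen, a p53 response element drives beta-lactamase; cells received DMSO-borne compounds after 5 h culture and were incubated a further 16 h before FRET substrate development.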
Assay [11] deals with 5-hydroxytryptamine receptor 2A (Homo sapiens) (UniProt P28223). Briefly: 5-hydroxytryptamine receptor 2A (HTR2A) small molecule agonists, cell-based qHTS assay (AID 1963587). Also: nearly all actives have a fitted effect of over 30% in size. The method in brief: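 CHO cells stably expressing human HTR2A, plated 18 h, loaded with calcium dye 1 h at 37 C. Agonist mode: compounds added and intracellular calcium fluorescence recorded kinetically for 2 min at 1 sec intervals.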

The target in assay [12] is Muscarinic acetylcholine receptor M1 (Homo sapiens) (UniProt P11229). Description: Cholinergic receptor muscarinic 1 (CHRM1) small molecule agonists, cell-based qHTS assay (AID 1963589). Also: nearly all actives have a fitted effect of over 35% in size. Put shortly: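 Measures agonist-induced intracellular calcium rise. Stable human CHRM1 CHO line, 1 h dye load at 37 C, compounds from DMSO, kinetic fluorescence read.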
Assay [13] is described as follows: cAMP Responsive Elements (CRE) small molecule antagonists, cell-based qHTS assay (AID 1963591; active = well fitted inhibition curve with a large enough effect in the signal ratio in the repeat runs, not every such curve was filed as active; the % refers to the signal ratio). The method in brief: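 HEK293T cells carrying a CRE-driven beta-lactamase reporter receive compound and NKH477 (0.25 uM final) for 3 h. Fluorescence from LiveBLAzer B/G FRET substrate is read after 2 h at room temperature.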
The target of assay [14] is Beta-2 adrenergic receptor (Homo sapiens) (UniProt P07550). Briefly: Adrenergic beta2 receptor (ADRB2) small molecule antagonists, cell-based qHTS assay (AID 1963592). Also: series mostly up to about 92 µM; nearly all actives have a fitted effect of over 50% in size. The method in brief: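 Cells (CHO, stable ADRB2 overexpression) incubated 18-20hr at 37C; compounds added from DMSO; agonist mix (1nM isoproterenol, 100uM IBMX, 25uM Ro-20-1724) added; 0.5hr RT; d2-cAMP and anti-cAMP-cryptate added; 1hr RT; 665/615 nm read.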

Assay [15] has the same target. Description: Adrenergic beta2 receptor (ADRB2) small molecule agonists, cell-based qHTS assay (AID 1963593).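 Also: CHO cells stably overexpressing human ADRB2.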 The method in brief:
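CHO cells stably over-expressing ADRB2 were plated overnight at 37C, then dosed with compounds plus a stimulation mix containing 100uM IBMX and 25uM Ro-20-1724 for 0.5hr at room temperature. cAMP was measured by HTRF competition, 1hr.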

In assay [16] the target is D(2) dopamine receptor (Homo sapiens) (UniProt P14416). Description: Dopamine D2 receptor (DRD2) small molecule agonists, cell-based qHTS assay (AID 1963594). Also: nearly all actives have a fitted effect of over 35% in size. Also: potency is read from the fitted curve at half-maximal effect. Put shortly:
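HEK293 cells stably expressing human DRD2, pre-treated with PDE inhibitor Ro20-1724 (0.1 mM final) and compound 10 min at room temperature, then stimulated with NKH477 (200nM […]) for 30 min. cAMP read by HTRF (665/620 nm).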

The target in assay [17] is 5-hydroxytryptamine receptor 2A (Homo sapiens) (UniProt P28223). Description: 5-hydroxytryptamine receptor 2A (HTR2A) small molecule antagonists, cell-based qHTS assay (AID 1963586). Also: nearly all actives have a fitted effect of over 45% in size. The method in brief: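 Antagonist-mode intracellular calcium assay: DOI (4 nM) added after 5 min compound pre-incubation at room temperature to dye-loaded HTR2A-CHO cells. Fluorescence followed for 3 min, sampled every second.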

Assay [18] addresses Muscarinic acetylcholine receptor M1 (Homo sapiens) (UniProt P11229). Description: Cholinergic receptor muscarinic 1 (CHRM1) small molecule antagonists, cell-based qHTS assay (AID 1963588). Also: nearly all actives have a fitted effect of over 40% in size. The method in brief:
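CHRM1-CHO calcium-flux assay, antagonist mode. Cells were seeded 18 h, dye-loaded 1 h at 37 C and given compound for 5 min at RT, then acetylcholine was added at 50nM. FDSS fluorescence was read 3 min; 15 concentrations, three runs.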

The target in assay [19] is D(2) dopamine receptor (Homo sapiens) (UniProt P14416). Description: Dopamine D2 receptor (DRD2) small molecule antagonists, cell-based qHTS assay (AID 1963595; active = well fitted inhibition curve with a large enough effect in the signal ratio in the repeat runs, with a control signal flat; the % refers to the signal ratio). Put shortly: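 Readout: HTRF cAMP, cAMP-d2 competing with cellular cAMP for anti-cAMP cryptate, read after 1 h. Cells: DRD2-HEK293. Conditions: 0.1 mM Ro20-1724, 12 nM quinpirole, 200 nM NKH477, 30 min RT.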

A short description of assay [20]: cAMP Responsive Elements (CRE) small molecule agonists, cell-based qHTS assay (AID 1963590). Put shortly: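 A CRE-responsive beta-lactamase reporter in HEK 293T cells was used. Treatment ran 3 h at 37 C; detection used LiveBLAzer B/G FRET substrate for 2 h at room temperature.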

Where “and” joins values, the source holds several entries; their conditions need not be identical. Equal values may be shown once. Results filed as inconclusive are left out. Calls of active or inactive are those of the source. Unless noted, calls follow the shape of the full dose curve.

Beta-2 adrenergic receptor (Homo sapiens), sequence (P07550 whole entry, looked up): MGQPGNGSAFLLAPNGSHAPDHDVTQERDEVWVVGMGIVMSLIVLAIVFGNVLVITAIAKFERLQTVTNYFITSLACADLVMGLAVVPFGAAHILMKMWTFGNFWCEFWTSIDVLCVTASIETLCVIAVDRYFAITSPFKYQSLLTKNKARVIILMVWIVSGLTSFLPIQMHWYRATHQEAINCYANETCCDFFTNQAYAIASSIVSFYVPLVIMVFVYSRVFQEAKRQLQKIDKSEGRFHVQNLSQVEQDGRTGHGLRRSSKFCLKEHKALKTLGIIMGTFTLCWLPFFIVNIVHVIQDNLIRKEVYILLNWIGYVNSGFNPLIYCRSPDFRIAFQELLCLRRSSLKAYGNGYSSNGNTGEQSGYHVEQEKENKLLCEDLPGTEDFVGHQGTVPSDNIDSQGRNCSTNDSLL
Muscarinic acetylcholine receptor M1 (Homo sapiens), sequence (P11229 whole entry, looked up): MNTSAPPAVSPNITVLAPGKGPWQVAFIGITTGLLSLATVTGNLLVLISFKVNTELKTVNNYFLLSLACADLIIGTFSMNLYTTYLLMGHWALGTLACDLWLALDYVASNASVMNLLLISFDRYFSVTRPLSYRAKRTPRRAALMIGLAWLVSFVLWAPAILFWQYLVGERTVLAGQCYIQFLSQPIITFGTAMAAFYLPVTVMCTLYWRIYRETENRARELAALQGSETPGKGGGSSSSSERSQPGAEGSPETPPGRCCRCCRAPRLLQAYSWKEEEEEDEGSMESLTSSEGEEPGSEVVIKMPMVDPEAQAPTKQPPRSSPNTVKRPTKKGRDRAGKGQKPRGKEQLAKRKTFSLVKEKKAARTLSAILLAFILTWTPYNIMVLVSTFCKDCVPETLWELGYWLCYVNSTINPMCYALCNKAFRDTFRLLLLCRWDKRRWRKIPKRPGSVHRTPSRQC
5-hydroxytryptamine receptor 2A (Homo sapiens), sequence (P28223 whole entry, looked up): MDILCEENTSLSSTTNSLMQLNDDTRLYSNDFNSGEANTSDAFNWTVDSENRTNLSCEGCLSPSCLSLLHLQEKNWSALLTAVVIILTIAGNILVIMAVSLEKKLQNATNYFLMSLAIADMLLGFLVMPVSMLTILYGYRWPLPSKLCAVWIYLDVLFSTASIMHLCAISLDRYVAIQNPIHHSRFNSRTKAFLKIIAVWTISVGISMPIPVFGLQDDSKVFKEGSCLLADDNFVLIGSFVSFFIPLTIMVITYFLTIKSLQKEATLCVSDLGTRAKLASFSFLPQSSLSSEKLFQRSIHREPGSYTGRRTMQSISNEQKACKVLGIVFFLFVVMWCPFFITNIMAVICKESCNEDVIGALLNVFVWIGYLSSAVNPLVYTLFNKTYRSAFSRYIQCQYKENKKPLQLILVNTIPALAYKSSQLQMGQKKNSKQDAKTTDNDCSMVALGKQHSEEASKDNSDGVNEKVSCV
Gonadotropin-releasing hormone receptor (Homo sapiens), sequence (P30968 whole entry, looked up): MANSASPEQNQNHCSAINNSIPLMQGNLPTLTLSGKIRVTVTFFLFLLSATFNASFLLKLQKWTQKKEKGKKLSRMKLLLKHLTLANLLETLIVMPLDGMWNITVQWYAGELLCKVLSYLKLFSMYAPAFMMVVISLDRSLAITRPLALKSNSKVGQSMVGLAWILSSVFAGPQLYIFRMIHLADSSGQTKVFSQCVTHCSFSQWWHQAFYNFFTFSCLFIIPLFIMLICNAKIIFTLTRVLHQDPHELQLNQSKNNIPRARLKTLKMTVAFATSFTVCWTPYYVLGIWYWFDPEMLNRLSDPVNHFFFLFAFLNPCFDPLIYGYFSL
KiSS-1 receptor (Homo sapiens), sequence (Q969F8 whole entry, looked up): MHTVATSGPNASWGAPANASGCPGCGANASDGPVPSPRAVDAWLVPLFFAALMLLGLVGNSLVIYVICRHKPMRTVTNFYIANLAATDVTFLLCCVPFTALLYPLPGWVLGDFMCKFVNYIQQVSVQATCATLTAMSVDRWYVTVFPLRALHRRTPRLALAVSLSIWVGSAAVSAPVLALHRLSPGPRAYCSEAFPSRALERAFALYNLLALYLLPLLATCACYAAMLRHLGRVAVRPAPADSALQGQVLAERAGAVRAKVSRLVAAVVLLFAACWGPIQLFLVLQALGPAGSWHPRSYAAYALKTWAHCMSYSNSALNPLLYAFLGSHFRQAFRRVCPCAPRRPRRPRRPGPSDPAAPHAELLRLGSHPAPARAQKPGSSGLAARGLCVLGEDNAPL
D(2) dopamine receptor (Homo sapiens), sequence (P14416 whole entry, looked up): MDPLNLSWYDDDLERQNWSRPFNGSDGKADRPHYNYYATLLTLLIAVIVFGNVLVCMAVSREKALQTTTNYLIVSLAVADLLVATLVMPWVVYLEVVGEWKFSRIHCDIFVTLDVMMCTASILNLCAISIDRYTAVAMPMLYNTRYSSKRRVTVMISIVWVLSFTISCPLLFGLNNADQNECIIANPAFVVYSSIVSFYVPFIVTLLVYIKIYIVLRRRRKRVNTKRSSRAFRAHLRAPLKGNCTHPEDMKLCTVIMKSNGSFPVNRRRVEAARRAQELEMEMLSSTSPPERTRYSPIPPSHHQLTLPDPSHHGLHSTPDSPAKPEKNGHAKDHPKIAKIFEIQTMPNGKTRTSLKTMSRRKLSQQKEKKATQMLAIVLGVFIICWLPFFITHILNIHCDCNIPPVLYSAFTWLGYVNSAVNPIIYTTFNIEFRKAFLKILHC

On to `COC(=O)[C@@H](N)Cc1ccc(O)c(O)c1`, for which the Potency result in assay [1], in assay [2], in assay [3], in assay [4], in assay [5] and in assay [6] was “inactive” each time. For the same compound, the Potency entry in [7], in assay [8], in assay [9], in [10], in assay [11] and in [12] was “inactive” in each case. Also, the Potency entry in assay [13], in assay [14] and in assay [15] was “inactive” each time. The Potency in assay [16] was 26.6 µM (active).
For the compound `CC(C)C(OC(=O)c1ccccc1)C(C)(C)COC(=O)c1ccccc1` (stereo not given), in assay [1], the Potency is 30.6 µM (active). In addition, the Potency result in assay [2], in assay [3], in [4], in assay [5], in assay [6] and in assay [7] was “inactive” each time. For the same compound, the Potency result in [8], in [9], in assay [17], in assay [11], in assay [18] and in assay [12] was “inactive” in each case. Besides, the Potency result in [13], in assay [14], in assay [15], in assay [16] and in assay [19] was “inactive” each time.
Take `CC1=NN(c2cc(S(=O)(=O)O)ccc2Cl)C(=O)C1N=Nc1ccccc1` (stereo not given): the Potency result in [1], in [2], in assay [3], in assay [4], in [5] and in assay [6] was “inactive” throughout. For the same compound, the Potency result in assay [7], in assay [8], in [9], in assay [10], in assay [17] and in [11] was “inactive” in each case. Besides, the Potency entry in assay [18], in assay [12], in assay [20], in assay [13], in [14] and in assay [15] was “inactive” in each case. Moreover, the Potency result in assay [16] and in assay [19] was “inactive” throughout.
As to `CCCCN(CCCC)CC(O)c1cc(Cl)cc2c1-c1ccc(Cl)cc1/C2=C/c1ccc(Cl)cc1` (stereo not given), the Potency result in assay [1], in assay [2], in [3], in assay [4], in assay [5] and in assay [6] was “inactive” throughout. The Potency result in assay [7], in assay [8], in assay [9], in assay [10], in assay [17] and in [18] was “inactive” in each case. In addition, the Potency result in assay [12], in [16] and in assay [19] was “inactive” throughout.
Regarding `C1CN(SSN2CCOCC2)CCO1`, the Potency in [1] was 13.5 µM (active) and 68.6 µM (active). Besides, the Potency result in [2], in assay [3], in assay [4], in [5], in assay [6] and in assay [7] was “inactive” in each case. For the same compound, the Potency result in assay [8], in [9], in assay [10], in [17], in [18] and in assay [12] was “inactive” each time. The Potency result in assay [16] and in assay [19] was “inactive” each time.
Take `CC1(C)O[C@@H]2C[C@H]3[C@@H]4CCC5=CC(=O)C=C[C@]5(C)[C@H]4[C@@H](O)C[C@]3(C)[C@]2(C(=O)CO)O1`: the Potency result in [1], in assay [2], in [3], in assay [4], in [5] and in [6] was “inactive” throughout. The Potency result in assay [7], in [8], in assay [9], in assay [10], in assay [11] and in [18] was “inactive” throughout. In addition, the Potency result in assay [12], in assay [14], in [15] and in assay [16] was “inactive” in each case.
